Most compounds without a hit are left out; they make up all but 2.8% or so of the library.
HTT aggregate – reduces HttQ103-GFP aggregates in PC12 cells | 220,000 compounds, 1.1% hits | Potency, µM (doses to about 46.1 µM), actives largely listed as inhibitors | PC12 HttQ103-GFP aggregates, Acumen cytometry, 40 h; note: nearly all actives have a fitted effect of over 60% in size
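Ecdysone-promoter PC12 model expressing HTT exon 1 Q103 fused to GFP, induced by tebufenozide at 100 nM final. Compounds titrated; aggregates sized 1–25 µm scored on a 488 nm laser cytometer.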
ATXN2 expr inh – ATXN2 expression inhibition. Potency, µM (top dose mostly 57 µM), most hits filed as inhibitors. HEK-293 ATXN2-luciferase reporter, luminescence, 24 h. 360,000 compounds, 0.72% hits; note: nearly all actives have a fitted effect of over 55% in size
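qHTS (up to 57 uM final) was run with 24 h compound exposure of reporter cells at 37 °C. Each well was multiplexed: SteadyGlo luminescence measured ATXN2-luciferase expression after a fluorogenic Gly-Phe-AFC viability readout (25 uM final).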
HTT ATP protect – protects HTT-Q103 PC12 cells, measured by ATP; PC12 HTT-Q103 induced, cytoprotection, ATP luminescence, 40 h; Potency, µM (top dose mostly 56.4 µM), usual class: activators; 230,000 compounds, 0.14% hits; AID 1471; note: nearly all actives have a fitted effect of over 45% in size
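PC12 cells with ecdysone-inducible HTT exon 1 Q103-GFP, induced with 100 nM tebufenozide and co-treated with library compounds in a dose series (1536-well, 1500 cells/well). Cytoprotection read as ATP content by ATPlite luminescence.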
TGFb SMAD3 inh – TGF-b pathway inhibition; HepG2 CAGA-GFP TGF-b/SMAD3 reporter, GFP fluorescence, 18 h; TGF-beta stimulated, 500 pg/mL final; Potency, µM (doses to about 46.1 µM), hits mostly inhibitors; 410,000 compounds, 1.2% hits; AID 588855; note: nearly all actives have a fitted effect of over 65% in size
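Inhibition was scored as loss of TGF-beta-induced (500 pg/mL final, 18 hours, 37 degrees C) GFP in HEPG2 cells carrying a CAGA-GFP reporter, in DMEM with 1% FBS. Well GFP was summed per cell; Activity was normalised to unstimulated and stimulated DMSO wells, then concentration-response fitting.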
S2 tox – reduces viability in counter-screen for ATXN expression inhibitors; 400,000 compounds, 0.49% hits; S2 cells (HEK-293 line with an ATXN2-luciferase reporter) viability, CellTiter-Fluor protease fluorescence, 24 h; Potency, µM (doses to about 56.7 µM), actives largely listed as cytotoxic; note: nearly all actives have a fitted effect of over 40% in size
HepG2 viability – counter-screen for TGF-b inhibitors: cytotoxicity in HepG2 cells; HepG2 CAGA-GFP viability, ATP luminescence, 18 h; Potency, µM (doses to about 46.1 µM), most hits filed as cytotoxic; 410,000 compounds, 0.76% hits
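CellTiter-Glo luminescence gave cytotoxicity after 18 hours at 37 degrees C. The cells were HepG2 CAGA-GFP in 1% FBS DMEM, stimulated with 500 pg/mL TGF-beta after compound addition. %Activity was normalised to no-cell wells (complete cell-killing) and DMSO (no toxicity), and curves were fitted and classified.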
A number is an active result; i = inactive; ? = inconclusive; nt = no result given; ! = a repeat was not active; [ ] = another dose, or the depositor's remark. Calls come from the whole dose curve; as a rule, active = well fitted curve in the direction sought with a large enough effect; inconclusive = small, poorly fitted or top-dose-only effect, or another doubt; inactive = no such curve, though single readings can be large; an effect the other way counts as inactive or inconclusive.

SMILES | HTT aggregate | ATXN2 expr inh | HTT ATP protect | TGFb SMAD3 inh | S2 tox | HepG2 viability
O=C(CCC(=O)OCC(=O)c1ccccc1)NC1CCCCC1 | i | i | i | ? | i | 5.6µM
CC1(C)C2CCC1(C)C(NC(=O)COC(=O)c1ccc(S(C)(=O)=O)c([N+](=O)[O-])c1)C2 (stereo not drawn) | nt | nt | nt | 5µM | nt | 6.3µM
Cc1cc(Cl)ccc1C(O)c1ncc(-c2cccc3ccccc23)[nH]1 (stereo not drawn) | nt | i | nt | 13µM | i | i
COc1cc(C(CCN2CCOCC2)c2c(OC)cc(OC)c3c(-c4ccccc4)cc(=O)oc23)cc(OC)c1OC (stereo not drawn) | nt | i | i | ? | ? | 11µM
Cc1c(C(=O)N(CCO)C(C)C)cnn1-c1ncc2c(n1)-c1ccccc1CCC2 | nt | nt | nt | nt | i | nt
O=C(Nc1ccccc1C(=O)N/N=C/c1ccco1)c1ccc(F)cc1 | i | i | nt | ? | i | 13µM
O=C(c1ccccc1)c1sc(N2CCCCCC2)nc1-c1ccccc1 | ? | i | i | ? | i | i
COc1ccc(C2CC(c3ccccc3)=NN2c2ccc(C(N)=O)cc2)cc1 (stereo not drawn) | nt | i | nt | 16µM | nt | i
O=C(Nc1nnc(-c2cccs2)o1)c1ccc(S(=O)(=O)N2CCOCC2)cc1 | ? | ? | i[10 µM] | i | i | i
O=S(=O)(Nc1ccc(F)cc1Cl)c1ccc(-c2cnc(C3CC3)o2)cc1 | nt | nt | nt | 14µM | i | i
Cc1sc2ccccc2[n+]1CCCCBr | nt | nt | nt | ? | nt | i
COc1cc(NC(=S)NC2CC2)c(OC)cc1Cl | 20µM | nt | i[10 µM] | i | i | i
N#Cc1c(N)n(C2OC(CO)C(O)C2O)c2ncnc(N)c12 (stereo not drawn) | nt | 0.3µM | nt | ? | ? | i
CC(C)(C)OC(=O)N1CCC(c2c(C(=O)NCCN3CCC(Cc4ccccc4)CC3)cnn2-c2cccc(Cl)c2)CC1 | nt | nt | nt | ? | nt | 7.08µM
CC(C)C[C@H](N)c1cn([C@@H](CCCCN)C(=O)N2CCNCC2)nn1 | i[9.22 µM] | 1.6µM | i[10 µM] | ? | ? | i
O=C(CCCN1C(=O)/C(=C/c2ccccc2Cl)SC1=S)NNC(=O)c1ccccc1 | i | ? | i[10 µM] | ? | ? | i
O=C(Nc1cccc(-n2cnnn2)c1)c1ccccc1Br | nt | i | nt | i | i | i
CC(C)(C)OC(=O)COc1cc(O)c2c(=O)cc(-c3ccccc3)oc2c1 | i | i | i[10 µM] | i | i | i
COc1ccc(CNc2cccc3[nH]c(C(F)(F)F)nc23)cc1 | nt | i | nt | ? | i | i
Cc1ccc(S(=O)(=O)N2CC3(O)CN(C(=O)OC(C)C)N(C(=O)OC(C)C)CC3(OC(=O)NCc3ccccc3F)C2)cc1 (stereo not drawn) | nt | i | nt | ? | 22µM | i
COc1cc(=O)n2c(c1C(=O)N(C)Cc1nonc1C)CCN(C(=O)c1cc(C)cc(C)c1)CC2 | nt | nt | nt | nt | i | nt
O=C(Nc1cccc(-c2nc3cccnc3s2)c1)c1ccco1 | 16µM | i | i | i | i | i
Cc1ccc2c(C(=O)CNc3nc(C)c(C)s3)c(C)[nH]c2c1 | nt | nt | nt | ? | nt | i
COc1ccc(-n2cnc(N)c2C(=O)c2cccc([N+](=O)[O-])c2)cc1 | 8.9µM | i | i[10 µM] | i | i | i
O=S(=O)(Nc1nnc(-c2ccccc2)s1)c1ccc(Cl)cc1 | 35µM | i | i | ? | i | i
SMILES | HTT aggregate | ATXN2 expr inh | HTT ATP protect | TGFb SMAD3 inh | S2 tox | HepG2 viability
O=C(C[n+]1cccc2cccc(O)c21)c1ccc2ccccc2c1 | nt | nt | nt | i | nt | i
CC1(C)CC(=O)C(C=NCC(N)=O)=C(O)C1 | 11µM | i | i | i | i | i
CCOC(=O)N1CCC(N2C(=O)c3ccccc3C2Nc2cc(OC)c(OC)c(OC)c2)CC1 (stereo not drawn) | i | i | i | i | i | i
O=C(CN1C(=O)c2ccccc2C1=O)NCC1Cc2cccc(-c3ncccn3)c2O1 (stereo not drawn) | nt | nt | nt | nt | i | nt
Cc1ccccc1NC(=O)CSc1n[nH]c(-c2ccccn2)n1 | nt | 22µM | nt | i | ? | i
CC1=NN(c2ccccc2)C(=O)/C1=C/C=C/c1ccc(N(C)C)cc1 | ? | nt | i[10 µM] | i | nt | i
O=S(=O)(Nc1ccc(NS(=O)(=O)c2ccccc2)cc1)c1ccccc1 | nt | nt | nt | i | i | i
CC(C)(C)S(=O)N1Cc2cc(C(=O)NCc3ccc4c(c3)OCO4)nc(-c3cccc(-c4cc5ccccc5o4)c3)c2[C@@H]1CCO (stereo partly drawn) | nt | 22µM | nt | ? | nt | i
CCCCCCCN(c1ccccc1)C1C[C@H]2CCCC(=O)N3CC[C@@H](C1)[C@@H]23 (stereo partly drawn) | nt | nt | nt | 14µM | nt | i
CCC(c1nnnn1Cc1ccccc1)N(Cc1ccccc1)Cc1cc2cc(C)ccc2[nH]c1=O (stereo not drawn) | nt | nt | nt | ? | nt | i
C[C@@H]1C/C=C/C=C/C=C/C=C/[C@H](O[C@@H]2O[C@H](C)[C@@H](O)[C@H](N)[C@@H]2O)C[C@@H]2O[C@](O)(C[C@@H](O)C[C@H]3O[C@@H]3/C=C/C(=O)O1)C[C@H](O)[C@H]2C(=O)O | nt | nt | nt | nt | i | nt
COc1ccc(C2CC(c3cccc(Br)c3)=NN2c2ccc(S(N)(=O)=O)cc2)cc1 (stereo not drawn) | nt | ? | nt | ? | nt | i
Cc1ccc(OCCN2CCC2(C)C(=O)NCc2ccc(C(F)(F)F)cc2)cc1 (stereo not drawn) | nt | i | nt | 13µM | i | i
Cc1c(C(=O)NCc2cccc(F)c2)sc2ncnc(NCC3CCCO3)c12 (stereo not drawn) | nt | nt | nt | nt | i | nt
O=C(CSc1nc(-c2ccccc2)cn1-c1ccccc1F)Nc1ccc(F)cc1 | nt | i | nt | 14µM | ? | i
COc1ccc(CNC(=O)C(c2ccncc2)N(C(=O)Cc2cccs2)c2ccccc2)cc1 (stereo not drawn) | i | i | i[10 µM] | i | i | i
